Experimental findings from ChEMBL document CHEMBL3988442, “University of Dundee, Small-Polar-MMV Screening Library” (2021) are described below.

Holding throughout (set-up): scale not given: direction of the effect not stated beside the values
The target of assay [1] is Protein translocase subunit SecA (Escherichia coli (strain K12)) (UniProt P10408). The assay is described as follows: Assay to Identify E. coli SecA ATPase Inhibitors. The format is functional. The following applies: 30 µM.
Assay [2] deals with T1, Ubiquitin-activating enzyme e1, putative (Leishmania donovani (strain BPK282A1)) (UniProt E9BSI1).
T1 sequence (whole entry): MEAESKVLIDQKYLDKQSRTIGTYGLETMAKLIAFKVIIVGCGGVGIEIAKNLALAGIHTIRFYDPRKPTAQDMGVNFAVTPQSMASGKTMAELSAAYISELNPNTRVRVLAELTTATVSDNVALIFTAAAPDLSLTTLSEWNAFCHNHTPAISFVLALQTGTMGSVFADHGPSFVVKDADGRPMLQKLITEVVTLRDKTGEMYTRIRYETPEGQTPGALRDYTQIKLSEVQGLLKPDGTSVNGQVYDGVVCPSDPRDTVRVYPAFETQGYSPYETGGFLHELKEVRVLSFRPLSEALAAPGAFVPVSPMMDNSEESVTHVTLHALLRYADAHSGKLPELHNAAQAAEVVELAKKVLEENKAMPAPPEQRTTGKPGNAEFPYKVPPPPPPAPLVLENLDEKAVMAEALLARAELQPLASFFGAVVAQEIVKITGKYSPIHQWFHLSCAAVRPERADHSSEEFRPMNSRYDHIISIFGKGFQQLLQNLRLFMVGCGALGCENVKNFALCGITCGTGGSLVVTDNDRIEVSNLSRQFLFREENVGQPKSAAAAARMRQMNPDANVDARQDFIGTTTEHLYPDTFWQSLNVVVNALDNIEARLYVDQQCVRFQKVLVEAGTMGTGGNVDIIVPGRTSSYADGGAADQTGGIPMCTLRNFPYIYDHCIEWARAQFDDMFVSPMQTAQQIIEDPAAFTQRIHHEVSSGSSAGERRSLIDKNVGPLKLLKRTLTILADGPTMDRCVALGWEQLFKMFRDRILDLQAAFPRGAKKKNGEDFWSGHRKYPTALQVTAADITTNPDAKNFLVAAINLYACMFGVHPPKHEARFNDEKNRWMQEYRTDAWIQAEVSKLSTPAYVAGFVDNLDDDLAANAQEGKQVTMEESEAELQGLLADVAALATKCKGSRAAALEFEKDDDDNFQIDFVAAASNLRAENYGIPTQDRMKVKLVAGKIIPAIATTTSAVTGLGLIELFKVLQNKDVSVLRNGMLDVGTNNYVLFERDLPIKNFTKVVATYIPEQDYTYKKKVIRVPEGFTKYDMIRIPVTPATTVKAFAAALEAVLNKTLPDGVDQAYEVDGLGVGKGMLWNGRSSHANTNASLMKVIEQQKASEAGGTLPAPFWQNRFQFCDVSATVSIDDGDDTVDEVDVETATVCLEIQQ
The assay is described as follows: Leishmania donovani Ubiquitin Activating Enzyme (LdE1). It counts as functional. The settings on record: 30 µM.

In assay [3] the target is AMP-activated protein kinase, AMPK (Homo sapiens) (UniProt P54646+O43741+P54619+Q9UGJ0+Q9Y478+Q13131+Q9UGI9). The assay is described as follows: AMP-dependent Kinase enzyme assay. An in vitro enzyme assay that detects ADP turnover that is directly proportional to AMPK activity. This uses naive AMPK that is activated during the assay with MK-8722. The format is functional. The following applies: 30 µM.

Assay [4] addresses Sialic acid-binding Ig-like lectin 9 (Homo sapiens) (UniProt Q9Y336). The assay is described as follows: Hs-Siglec9 ALPHAscreen SOP 20170721. The settings on record: 10 µM. Background: Alpha assays give light when donor and acceptor beads are brought close together.
In the next assay the test system is Trypanosoma cruzi. The assay is described as follows: Trypanosoma cruzi phosphomannomutase and mannose-1-phosphate guanylyltransferase assay. The format is functional. The settings on record: 10 µM.
Assay [5] concerns the target T2, Arginase-2, mitochondrial (Homo sapiens) (UniProt P78540).
T2 sequence (whole entry): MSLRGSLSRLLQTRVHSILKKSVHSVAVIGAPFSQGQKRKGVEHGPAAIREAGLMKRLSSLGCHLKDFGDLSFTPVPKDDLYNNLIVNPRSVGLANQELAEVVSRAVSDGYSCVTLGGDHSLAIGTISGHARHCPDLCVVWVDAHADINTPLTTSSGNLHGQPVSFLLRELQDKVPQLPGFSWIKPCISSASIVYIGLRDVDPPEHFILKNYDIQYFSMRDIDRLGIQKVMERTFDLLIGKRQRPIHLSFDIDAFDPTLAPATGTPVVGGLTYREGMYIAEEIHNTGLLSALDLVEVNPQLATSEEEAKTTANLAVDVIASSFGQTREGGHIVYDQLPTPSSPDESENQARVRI
The assay is described as follows: in vitro enzyme assay to detect the production of urea directly proportional to the activity of Arginase II. Note: in the data most compounds retested in dose-response had high values. The format is functional. The settings on record: 33.3 µM.

Assay [6] has as its target T3, Proteasome subunit beta (Trypanosoma cruzi) (UniProt O96673).
T3 sequence (whole entry): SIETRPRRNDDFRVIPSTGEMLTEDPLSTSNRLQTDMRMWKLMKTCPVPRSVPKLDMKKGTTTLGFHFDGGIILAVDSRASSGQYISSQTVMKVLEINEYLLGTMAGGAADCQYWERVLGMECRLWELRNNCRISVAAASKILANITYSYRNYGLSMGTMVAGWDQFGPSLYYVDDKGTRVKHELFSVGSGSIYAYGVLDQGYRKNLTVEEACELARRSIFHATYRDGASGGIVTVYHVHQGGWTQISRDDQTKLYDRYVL
The assay is described as follows: Trypanosoma cruzi proteasome chymotrypsin-like activity (TcProtChymo) assay. Note: in the data most compounds retested in dose-response had high values. It counts as functional. The settings on record: 9.37 µM.

The species named for a further assay is Homo sapiens. The assay is described as follows: To identify inhibition of the IFN signalling (Jak-Stat) pathway via expression of an eGFP reporter gene under the control of an IFN-stimulated response element (ISRE) containing MxA promoter. It counts as functional. The following applies: 30 µM. Background: A reporter such as luciferase makes a cellular process visible.

The target in assay [7] is T4, Tyrosyl-tRNA synthetase, putative (Trypanosoma cruzi (strain CL Brener)) (UniProt Q4DSP6).
T4 sequence (whole entry): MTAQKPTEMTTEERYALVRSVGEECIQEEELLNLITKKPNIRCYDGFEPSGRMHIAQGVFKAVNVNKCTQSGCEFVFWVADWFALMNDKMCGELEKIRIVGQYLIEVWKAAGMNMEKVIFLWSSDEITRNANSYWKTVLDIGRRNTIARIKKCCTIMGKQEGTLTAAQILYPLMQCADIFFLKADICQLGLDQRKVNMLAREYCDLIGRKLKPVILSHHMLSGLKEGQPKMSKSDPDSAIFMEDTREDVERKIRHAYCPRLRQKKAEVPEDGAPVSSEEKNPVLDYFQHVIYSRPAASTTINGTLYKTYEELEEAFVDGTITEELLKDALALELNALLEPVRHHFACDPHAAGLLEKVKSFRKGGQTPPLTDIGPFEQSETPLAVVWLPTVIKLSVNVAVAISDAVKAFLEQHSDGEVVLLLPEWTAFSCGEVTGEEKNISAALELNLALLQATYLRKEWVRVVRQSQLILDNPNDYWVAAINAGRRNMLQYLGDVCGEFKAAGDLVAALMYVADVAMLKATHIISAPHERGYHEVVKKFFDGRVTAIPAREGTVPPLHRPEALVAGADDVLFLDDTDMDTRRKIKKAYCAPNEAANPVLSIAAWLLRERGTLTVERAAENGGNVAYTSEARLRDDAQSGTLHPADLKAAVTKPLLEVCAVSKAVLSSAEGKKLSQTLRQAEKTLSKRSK
The assay is described as follows: Trypanosoma cruzi tyrosyl tRNA synthetase (TcYRS) _High Tyrosine SOP. Note: in the data most compounds retested in dose-response had high values. It counts as functional. The settings on record: 30 µM.

In assay [8] the target is T4, Tyrosyl-tRNA synthetase, putative (Trypanosoma cruzi (strain CL Brener)). The assay is described as follows: Trypanosoma cruzi tyrosyl tRNA synthetase (TcYRS) SOP. The format is functional. The following applies: 30 µM.
For assay [9], the target named is Chromo domain-containing protein 1 (Saccharomyces cerevisiae (strain ATCC 204508 / S288c) (Baker's yeast)) (UniProt P32657). The assay is described as follows: ScCHD-1 Enzyme Inhibition Assay. Note: in the data most compounds retested in dose-response had high values. It counts as functional. The settings on record: 30 µM.

For some of these results: Entries with a potency or affinity are not part of this list.

Protein translocase subunit SecA (Escherichia coli (strain K12)), sequence (P10408 whole entry): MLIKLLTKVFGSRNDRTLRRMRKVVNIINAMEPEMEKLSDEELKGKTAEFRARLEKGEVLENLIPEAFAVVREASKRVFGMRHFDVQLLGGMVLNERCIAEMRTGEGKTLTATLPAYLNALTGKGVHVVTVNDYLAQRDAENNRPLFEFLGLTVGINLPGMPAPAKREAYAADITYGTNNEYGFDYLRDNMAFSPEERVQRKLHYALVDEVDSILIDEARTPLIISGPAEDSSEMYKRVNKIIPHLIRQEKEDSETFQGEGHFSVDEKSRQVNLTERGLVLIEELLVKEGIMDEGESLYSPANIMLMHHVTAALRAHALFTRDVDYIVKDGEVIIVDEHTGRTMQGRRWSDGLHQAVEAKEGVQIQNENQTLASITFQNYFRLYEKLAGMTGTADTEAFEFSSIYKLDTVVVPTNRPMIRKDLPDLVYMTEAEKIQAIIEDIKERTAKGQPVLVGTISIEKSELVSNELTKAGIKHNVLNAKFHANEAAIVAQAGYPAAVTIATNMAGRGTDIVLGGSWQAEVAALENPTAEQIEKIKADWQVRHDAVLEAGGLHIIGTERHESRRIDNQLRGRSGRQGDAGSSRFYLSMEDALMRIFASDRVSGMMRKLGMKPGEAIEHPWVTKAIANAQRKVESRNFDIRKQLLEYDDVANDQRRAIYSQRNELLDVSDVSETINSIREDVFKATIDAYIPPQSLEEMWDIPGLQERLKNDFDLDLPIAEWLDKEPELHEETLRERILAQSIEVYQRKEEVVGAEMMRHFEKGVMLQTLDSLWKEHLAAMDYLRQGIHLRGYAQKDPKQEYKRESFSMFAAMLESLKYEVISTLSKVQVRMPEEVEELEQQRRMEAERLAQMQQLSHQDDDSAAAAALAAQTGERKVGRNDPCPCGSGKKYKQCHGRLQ
Sialic acid-binding Ig-like lectin 9 (Homo sapiens), sequence (Q9Y336 whole entry): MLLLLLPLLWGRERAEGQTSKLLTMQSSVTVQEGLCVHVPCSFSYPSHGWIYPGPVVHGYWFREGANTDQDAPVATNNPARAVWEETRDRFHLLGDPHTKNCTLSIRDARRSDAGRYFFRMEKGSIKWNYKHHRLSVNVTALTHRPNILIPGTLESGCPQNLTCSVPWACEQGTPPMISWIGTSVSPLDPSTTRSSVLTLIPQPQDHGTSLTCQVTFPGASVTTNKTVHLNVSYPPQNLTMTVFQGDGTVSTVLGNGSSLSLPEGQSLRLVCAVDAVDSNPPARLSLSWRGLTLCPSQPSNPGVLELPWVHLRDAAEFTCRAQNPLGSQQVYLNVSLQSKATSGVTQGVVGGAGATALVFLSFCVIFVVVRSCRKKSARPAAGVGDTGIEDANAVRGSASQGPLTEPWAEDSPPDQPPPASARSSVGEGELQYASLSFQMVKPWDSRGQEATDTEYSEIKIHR
Chromo domain-containing protein 1 (Saccharomyces cerevisiae (strain ATCC 204508 / S288c) (Baker's yeast)), sequence (P32657 whole entry, the tested form may be a part): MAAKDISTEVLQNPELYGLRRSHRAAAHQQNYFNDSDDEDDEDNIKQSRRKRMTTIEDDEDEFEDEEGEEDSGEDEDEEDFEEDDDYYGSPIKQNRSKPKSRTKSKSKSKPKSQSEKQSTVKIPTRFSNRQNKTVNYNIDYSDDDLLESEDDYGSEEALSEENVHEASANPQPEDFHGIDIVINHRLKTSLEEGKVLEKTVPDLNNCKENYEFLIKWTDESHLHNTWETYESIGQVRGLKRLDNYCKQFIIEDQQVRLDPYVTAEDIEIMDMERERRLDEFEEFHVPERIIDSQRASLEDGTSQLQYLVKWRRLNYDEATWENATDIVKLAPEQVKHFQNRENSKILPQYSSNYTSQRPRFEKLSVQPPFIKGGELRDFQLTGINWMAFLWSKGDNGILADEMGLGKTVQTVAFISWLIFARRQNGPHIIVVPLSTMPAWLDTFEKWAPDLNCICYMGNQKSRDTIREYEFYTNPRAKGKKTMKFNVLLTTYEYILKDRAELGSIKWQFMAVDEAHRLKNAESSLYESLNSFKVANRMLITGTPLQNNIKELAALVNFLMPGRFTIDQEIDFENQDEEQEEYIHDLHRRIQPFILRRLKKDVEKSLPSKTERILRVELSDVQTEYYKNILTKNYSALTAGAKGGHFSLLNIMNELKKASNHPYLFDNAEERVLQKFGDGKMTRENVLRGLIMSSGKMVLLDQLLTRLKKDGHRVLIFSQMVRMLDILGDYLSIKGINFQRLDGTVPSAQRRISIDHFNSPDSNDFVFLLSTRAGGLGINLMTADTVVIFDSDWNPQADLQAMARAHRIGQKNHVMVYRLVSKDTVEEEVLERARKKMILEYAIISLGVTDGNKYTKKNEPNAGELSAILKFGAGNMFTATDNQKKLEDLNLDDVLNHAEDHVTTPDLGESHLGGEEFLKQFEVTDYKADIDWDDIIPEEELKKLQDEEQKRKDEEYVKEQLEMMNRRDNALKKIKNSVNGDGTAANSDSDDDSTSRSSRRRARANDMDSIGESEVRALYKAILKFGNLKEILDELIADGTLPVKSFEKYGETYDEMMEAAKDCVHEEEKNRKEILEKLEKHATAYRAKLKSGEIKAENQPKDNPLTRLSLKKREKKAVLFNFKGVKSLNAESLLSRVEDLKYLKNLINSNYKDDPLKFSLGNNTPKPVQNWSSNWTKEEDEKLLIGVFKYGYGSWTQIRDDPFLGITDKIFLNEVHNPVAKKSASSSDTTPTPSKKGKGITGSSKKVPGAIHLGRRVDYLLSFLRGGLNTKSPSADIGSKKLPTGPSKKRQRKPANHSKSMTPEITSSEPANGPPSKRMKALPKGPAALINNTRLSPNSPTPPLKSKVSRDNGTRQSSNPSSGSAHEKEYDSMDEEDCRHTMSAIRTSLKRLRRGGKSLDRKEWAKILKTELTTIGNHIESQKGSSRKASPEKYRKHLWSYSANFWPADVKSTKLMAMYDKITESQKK

As for `Cc1ccc(N2CC[C@H]3C[C@@H](C(=O)N4CCOCC4)O[C@H]3C2)nn1`, the Percent Effect in [1] is -2.71%; in assay [2], 13.5%; in assay [3] it was -1.79%; in assay [4] it was -1.51%; with Trypanosoma cruzi, -0.293%; in [5], -0.319%. The Percent Effect in assay [6] was 11.6%; in the assay listed under Homo sapiens, -4.87%; in assay [7], 10.8%; in assay [8] it was 15.4%; in assay [9] it was -1.79%.

As for `COCCN1CCc2cc(C(=O)N(C)C)c(NCC3CC3)nc2CC1`, the Percent Effect is -8.99% in assay [1]; 2.7% in [2]; 1.27% in assay [3]; -1.99% in assay [4]; -5.38% in the assay on Trypanosoma cruzi; -1.24% in [5]. The Percent Effect in [6] is 8.5%; in the assay listed under Homo sapiens it was -19.8%; in assay [7] it was 2.15%; in [8], 11.1%; in assay [9] it was -0.0365%.

Consider `COC1COC2(CCN(Cc3ccccc3Cl)CC2)C1` (stereo not drawn), for which the Percent Effect is -5.82% in assay [1]; 1.33% in assay [2]; 7.01% in [3]; 5.98% in assay [4]; -0.982% with Trypanosoma cruzi; 2.29% in assay [5]. Moreover, the Percent Effect in assay [6] is 11.5%; in the assay filed under Homo sapiens, 20.8%; in assay [7] it was -2.12%; in assay [8], 5.13%; in [9] it was 0.93%.

Regarding `Cc1ccc(NC2CCN(C(=O)c3c(C)noc3C)CC2)nn1`, the Percent Effect is -4.36% in assay [1]; 13.2% in assay [2]; 0.922% in [3]; 9.85% in assay [4]; 7.33% with Trypanosoma cruzi; -0.766% in [5]. The Percent Effect is 3.68% in assay [6]; -4.46% in the assay listed under Homo sapiens; 3.43% in assay [7]; 12.2% in [8]; -7.4% in [9].

For the compound `COc1ccc(C)cc1CSCCn1nc2ccccn2c1=O`, the Percent Effect was -4.01% in assay [1]; 20.8% in assay [2]; -1.24% in assay [3]; -10.9% in assay [4]; 4.6% in the assay with Trypanosoma cruzi; -1.47% in [5]. Further, the Percent Effect is 12.7% in assay [6]; 11.9% in the assay filed under Homo sapiens; 3.81% in assay [7]; 21.2% in assay [8]; -22.4% in assay [9].

In the case of `O=C(NCc1ccco1)[C@H]1C[C@@H]2CCN(c3ccncn3)C[C@@H]2O1`, the Percent Effect in assay [1] was -3.35%; in assay [2], 10.7%; in [3], 1.73%; in assay [4] it was 2.91%; with Trypanosoma cruzi it was 6.56%; in assay [5], -56.5%. Further, the Percent Effect was 16.9% in [6]; -18.7% in the assay listed under Homo sapiens; 6.25% in assay [7]; 17.5% in assay [8]; -5.87% in [9].

For the compound `Cn1nnc2c1CCN(Cc1nccs1)C2COCc1ccccc1` (stereo not drawn), the Percent Effect is -2.95% in [1]; 2.67% in [2]; -19.8% in assay [3]; 5.81% in assay [4]; 1.77% in the assay with Trypanosoma cruzi; 5.83% in [5]. In addition, the Percent Effect was -8.9% in assay [6]; -0.293% in the assay listed under Homo sapiens; 7.45% in assay [7]; 8.97% in assay [8]; -0.607% in assay [9].

As for `O=C(c1cccn1Cc1cccs1)N1CCN(C(=O)C2CC2)CC1`, the Percent Effect in [1] was -6.16%; in assay [2] it was 13%; in assay [3], 1.66%; in [4] it was 2.72%; with Trypanosoma cruzi it was 1.5%; in assay [5], -0.712%. For the same compound, the Percent Effect in [6] is 0.845%; in the assay filed under Homo sapiens it was 9.85%; in assay [7] it was 8.74%; in assay [8] it was 21.9%; in assay [9] it was 1.63%.
